Here are results for twelve molecules from the supplement of paper PMC9023506.

Counter-ions that a name gives are not always drawn.

The experiment relates to Danio rerio larvae (5 dpf). Briefly: activity during first hour (no stimuli), difference vs DMSO (percentage points (treated minus DMSO)); higher = more of the behaviour than the DMSO vehicle control. The conditions noted are these: 10 µM; exposure time: 3 h pre-incubation + 3 h imaging. As to the method: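 5-dpf wild-type zebrafish larvae were imaged in 96-well plates. They were treated with 190 Tocris FDA-approved drugs at 10 µM (1 µl/ml DMSO) for 3 h before and 3 h during imaging at 28.5 °C, 48 larvae per drug. Automated image analysis gave % time moving and optomotor responses. Values are drug group mean minus DMSO vehicle mean (n=844), in percentage points, for 10 behaviours.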
With `C=C1C[C@@H]2[C@H](CC[C@]3(C)C(=O)CC[C@@H]23)[C@@]2(C)C=CC(=O)C=C12` [Exemestane], the “activity during first hour” value is -19.6.

As for `N[C@@H]1C[C@H]1c1ccccc1` [Tranylcypromine hydrochloride], the “activity during first hour” value was -14.1.

Regarding `COc1cc2c(cc1OC)C1CC(=O)C(CC(C)C)CN1CC2` (configuration not stated) [Tetrabenazine], the “activity during first hour” value was determined as 3.91.

Consider `CC(O)(CS(=O)(=O)c1ccc(F)cc1)C(=O)Nc1ccc(C#N)c(C(F)(F)F)c1` (configuration not stated) [Bicalutamide], for which the “activity during first hour” value came to 4.47.

With `CC[C@@H](C(N)=O)N1CCCC1=O` [Levetiracetam], the “activity during first hour” value came to 7.99.

Regarding `O=c1[nH]c2ccccc2n1C1CCN(CCCC(c2ccc(F)cc2)c2ccc(F)cc2)CC1` [Pimozide], the “activity during first hour” value was -12.5.

For the molecule `C=CCN1C[C@H](C(=O)N(CCCN(C)C)C(=O)NCC)C[C@@H]2c3cccc4[nH]cc(c34)C[C@H]21` [Cabergoline], the “activity during first hour” value is -9.57.

With `CN1C[C@H](C(=O)N[C@]2(C)O[C@@]3(O)[C@@H]4CCCN4C(=O)[C@H](Cc4ccccc4)N3C2=O)C[C@@H]2c3cccc4[nH]cc(c34)C[C@H]21` [Dihydroergotamine mesylate], the “activity during first hour” value was determined as 4.7.

With `COc1ccc(C(CN(C)C)C2(O)CCCCC2)cc1` (configuration not stated) [Venlafaxine hydrochloride], the “activity during first hour” value is -22.5.

`Cc1cccc([C@H](C)c2c[nH]cn2)c1C` [Dexmedetomidine hydrochloride]: the “activity during first hour” value was -27.8.

On to `CCN(C)C(=O)Oc1cccc([C@H](C)N(C)C)c1` [Rivastigmine tartrate], for which the “activity during first hour” value came out at 6.97.

`CC(C)C[C@H]1C(=O)N2CCC[C@H]2[C@]2(O)O[C@](NC(=O)[C@@H]3C=C4c5cccc6[nH]c(Br)c(c56)C[C@H]4N(C)C3)(C(C)C)C(=O)N12` [Bromocriptine mesylate]: the “activity during first hour” value turned out to be 15.2.
